In the supplement of paper PMC11537057:
Structures can show the parent of a compound that is named as a salt. ± gives the standard deviation of the averaged measurements. Over roughly 1,700 compounds, “cell number in HSV-1-infected wells relative to infected DMSO wells (H2B-RFP signal)” has its median near 100; the highest 2% begin near 140. This is one part of a sample in which the highest values are shown more often than they occur.

system: A549 infected with HSV-1; assay: cell number in HSV-1-infected wells relative to infected DMSO wells (H2B-RFP signal); higher = more surviving cells (uninfected or antiviral-protected wells give about 200%; low = toxicity); details: 10 µM; 48 h; MOI: 0.1
Description: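 Selleck FDA-approved library (L1300) screened in duplicate at 10 µM on A549 H2B-mRuby cells in 384-well plates, infected with HSV-1 strain 17 YFP-ICP4 at MOI 0.1 one hour before drug addition. Imaged after 2 days at 37°C. Cell growth (H2B-RFP) and infection (ICP4-YFP) are expressed as % of DMSO-treated wells. Hits: growth >90% and infection <20% of DMSO.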

| Structure (SMILES) | cell number in HSV-1-infected wells |
| --- | --- |
| COc1cc2c(cc1OC)[C@H]1C[C@@H](OC(=O)[C@@H](N)C(C)C)[C@H](CC(C)C)CN1CC2 [Valbenazine tosylate] | 134 ± 41% |
| O=C(O)c1cn(C2CC2)c2cc(N3CCNCC3)c(F)cc2c1=O [Ciprofloxacin hydrochloride hydrate] | 139 ± 2.3% |
| O=C(O)c1cn(-c2ccc(F)cc2)c2cc(N3CCNCC3)c(F)cc2c1=O [Sarafloxacin HCl] | 151 ± 7.2% |
| CN1CCN(c2cc3c(cc2F)c(=O)c(C(=O)O)cn3-c2ccc(F)cc2)CC1 [Difloxacin HCl] | 129 ± 16% |
| CCN1CCN(c2cc3c(cc2F)c(=O)c(C(=O)O)cn3C2CC2)CC1 [Enrofloxacin] | 147 ± 8.9% |
| CN1C[C@@H]2C[C@H]1CN2c1cc2c(cc1F)c(=O)c(C(=O)O)cn2C1CC1 [Danofloxacin Mesylate] | 110.8 ± 1.1% |
| CCn1cc(C(=O)O)c(=O)c2cc(F)c(N3CCNCC3)cc21 [Norfloxacin] | 97.4 ± 27% |
| NC(=O)c1cccc2cn(-c3ccc([C@@H]4CCCNC4)cc3)nc12 [Niraparib (MK-4827) tosylate] | 71.7 ± 13% |
| NC(=O)c1cccc2cn(-c3ccc([C@@H]4CCCNC4)cc3)nc12 [Niraparib (MK-4827)] | 71.2 ± 3.2% |
| C[C@H](CCC(=O)O)[C@H]1CC[C@H]2[C@@H]3CC[C@@H]4C[C@H](O)CC[C@]4(C)[C@H]3C[C@H](O)[C@]12C [Deoxycholic acid] | 109 ± 44% |
| COCC[n+]1c2c(n(Cc3cnccn3)c1C)C(=O)c1ccccc1C2=O [YM155 (Sepantronium Bromide)] | 9.16 ± 6% |
| CCN1CC(CCN2CCOCC2)C(c2ccccc2)(c2ccccc2)C1=O (stereo unspecified) [Doxapram HCl] | 91.29 ± 0.3% |
| CCN1CC(CCN2CCOCC2)C(c2ccccc2)(c2ccccc2)C1=O (stereo unspecified) [Doxapram] | 96.5 ± 8.2% |
| CC(C)N(CCCCOCC(=O)NS(C)(=O)=O)c1cnc(-c2ccccc2)c(-c2ccccc2)n1 [Selexipag] | 80.8 ± 1.5% |
| CN(C/C=C/C#CC(C)(C)C)Cc1cccc2ccccc12 [Terbinafine HCl] | 101 ± 9% |
| CN(C/C=C/C#CC(C)(C)C)Cc1cccc2ccccc12 [Terbinafine] | 99.9 ± 40% |
| OC[C@H]1O[C@H](O[C@H]2[C@H](O)[C@@H](O)C(O)O[C@@H]2CO)[C@H](O)[C@@H](O)[C@@H]1O (mixture of isomers) [Maltose] | 117 ± 4.3% |
| Cc1c(-c2cnccn2)ssc1=S [Oltipraz] | 100 ± 4% |
| C[C@@H](c1nc(-c2ccc(C#N)cc2)cs1)[C@](O)(Cn1cncn1)c1cc(F)ccc1F [Isavuconazole] | 99.7 ± 21% |
| CC(C)(C)C(=O)OCOP(=O)(COCCn1cnc2c(N)ncnc21)OCOC(=O)C(C)(C)C [Adefovir Dipivoxil] | 64.6 ± 8.8% |
| CC(C)OC(=O)OCOP(=O)(CO[C@H](C)Cn1cnc2c(N)ncnc21)OCOC(=O)OC(C)C [Tenofovir Disoproxil Fumarate] | 147.7 ± 0.7% |
| CC(C)OC(=O)[C@H](C)N[P@](=O)(OC[C@H]1O[C@@H](n2ccc(=O)[nH]c2=O)[C@](C)(F)[C@@H]1O)Oc1ccccc1 [Sofosbuvir (PSI-7977, GS-7977)] | 73.7 ± 21% |
| CC(C)OC(=O)[C@H](C)N[P@](=O)(CO[C@H](C)Cn1cnc2c(N)ncnc21)Oc1ccccc1 [Tenofovir Alafenamide (GS-7340)] | 189.3 ± 1.6% |

| Structure (SMILES) | cell number in HSV-1-infected wells |
| --- | --- |
| C[C@H](Cn1cnc2c(N)ncnc21)OCP(=O)(O)O [Tenofovir] | 79.9 ± 13% |
| O=c1oc2c(O)c(O)cc3c(=O)oc4c(O)c(O)cc1c4c23 [Ellagic acid] | 106 ± 2.3% |
| N=C1CCCN1Cc1[nH]c(=O)[nH]c(=O)c1Cl [Tipiracil hydrochloride] | 107 ± 1.8% |
| COC(=O)N[C@@H](C)CNc1nccc(-c2cn(C(C)C)nc2-c2cc(Cl)cc(NS(C)(=O)=O)c2F)n1 [Encorafenib (LGX818)] | 124 ± 6.5% |
| CNCC[C@H](Oc1cccc2ccccc12)c1cccs1 [Duloxetine HCl] | 92.1 ± 10% |
| CNCC[C@H](Oc1cccc2ccccc12)c1cccs1 [Duloxetine] | 121.44 ± 0.086% |
| CNC(=O)c1ccc(Nc2ncc(C(F)(F)F)c(NCc3nccnc3N(C)S(C)(=O)=O)n2)cc1 | 27.6 ± 6.6% |
| CC(C)(Oc1ccc(C(=O)c2ccc(Cl)cc2)cc1)C(=O)O [Fenofibric acid] | 75.9 ± 3.5% |
| CC(C)(Oc1ccc(Cl)cc1)C(=O)O [Clofibric Acid] | 82.4 ± 11% |
| CC(C)(Oc1ccc(CCNC(=O)c2ccc(Cl)cc2)cc1)C(=O)O [Bezafibrate] | 147 ± 48% |
| CC1(C)S[C@@H]2[C@H](NC(=O)COc3ccccc3)C(=O)N2[C@H]1C(=O)O [Penicillin V potassium salt] | 86.4 ± 5.6% |
| Cc1cc(C)cc(OCC2CNC(=O)O2)c1 (stereo unspecified) [Metaxalone] | 132 ± 16% |
| Nc1nc2[nH]cc(CCc3ccc(C(=O)N[C@@H](CCC(=O)O)C(=O)O)cc3)c2c(=O)[nH]1 [Pemetrexed] | 59.2 ± 18% |
| Nc1nc2[nH]cc(CCc3ccc(C(=O)N[C@@H](CCC(=O)O)C(=O)O)cc3)c2c(=O)[nH]1 [Pemetrexed Disodium Hydrate] | 67 ± 22% |
| CC(=O)SCC(Cc1ccccc1)C(=O)NCC(=O)OCc1ccccc1 (stereo unspecified) [Racecadotril] | 96.3 ± 17% |
| Cc1cc2c(cc1S(N)(=O)=O)S(=O)(=O)CCC2 [Meticrane] | 83.96 ± 0.47% |
| CS(=O)(=O)c1cccc(C[C@H](NC(=O)c2c(Cl)cc3c(c2Cl)CCN(C(=O)c2ccc4ccoc4c2)C3)C(=O)O)c1 [Lifitegrast] | 104 ± 15% |
| Cn1ncc(Cl)c1-c1cc(C(=O)N[C@H](CN)Cc2ccc(F)c(F)c2)oc1Cl | 69.8 ± 17% |
| COc1cc2nccc(Oc3ccc(NC(=O)C4(C(=O)Nc5ccc(F)cc5)CC4)cc3)c2cc1OC [Cabozantinib malate (XL184)] | 90.5 ± 47% |
| COc1cc2nccc(Oc3ccc(NC(=O)C4(C(=O)Nc5ccc(F)cc5)CC4)cc3)c2cc1OC | 72.2 ± 7.6% |
| COc1cc2nccc(Oc3ccc(NC(=O)NC4CC4)c(Cl)c3)c2cc1C(N)=O [lenvatinib Mesylate] | 144 ± 32% |
| COc1cc2nccc(Oc3ccc(NC(=O)NC4CC4)c(Cl)c3)c2cc1C(N)=O [Lenvatinib (E7080)] | 104 ± 6% |
| COc1cc2nccc(Oc3ccc(NC(=O)Nc4cc(C)on4)c(Cl)c3)c2cc1OC [Tivozanib (AV-951)] | 117 ± 40% |
